Screening data from PubChem BioAssay.
An excerpt weighted towards active compounds, which were near 2.5% of everything screened.
ANO1 activ = activators or potentiators of mouse TMEM16A chloride channel; B-score at 10 µM; 340,000 tested, 0.3% active; HEK293 TMEM16A/YFP-H148Q/I152L, iodide quench fluorescence; active compounds read low; AID 623877;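 active = fluorescence-ratio B-score plate-corrected deviation score at least 3 library SD below zero, with starting fluorescence score within 5 deviations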;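 also: channel opened by trigger with iodide after compound preincubation; score built on the fluorescence ratio of max minus min over baseline; more negative score means more quench and so TMEM16A activation or potentiation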
PKA-R1A activ = activators of PKA-R1A complex. P00514+P68181. PKA-R1A dissociation, Cy5-IP20 fluorescence polarization; scaled: DMSO 0%, 113 µM cGMP 100%. activation, % at 11.4 µM. 340,000 tested, 0.083% active. AID 504707;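 active = percent activation above the mean of all tested compounds plus 3 SD, cut at about 19% in these data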;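 also: higher means more PKAc released from R1A so a rise in polarization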
CHT inh = inhibitors of human choline transporter CHT; Q9GZV3; B-score at 10 µM; 310,000 tested, 0.86% active; CHT-expressing cells, membrane potential dye, choline response; active compounds read low; AID 488975;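 active = B-score over 3 SD under the library average, and starting fluorescence ratio not unusually high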;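 also: choline stimulus applied at its EC90 after an EC20 pre-addition; B-score computed on integrated fluorescence ratio after choline addition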
PKA-R2B act = activators of human PKA-R2B complex; P22694+P31323; PKA-R2B holoenzyme dissociation, Cy5-IP20 fluorescence polarization; R2B truncated from residue 108, S112A mutant; 0% DMSO only, 100% 113 µM cGMP; activation, % at 11.4 µM; 340,000 tested, 0.079% active; AID 504700;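 active = activation above a cutoff set at the mean over all compounds plus 3 SD, cut at about 18% in these data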;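 also: higher means more holoenzyme dissociation and a rise in polarization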
TMEM16A inh = inhibitors of mouse TMEM16A calcium-activated chloride channel; AID 588511; Q8BHY3; 310,000 tested, 1.2% active; normalized B-score (activity score, 25-100; higher = stronger inhibition) at 10 µM; HEK293 TMEM16A/YFP iodide influx fluorescence, ionomycin;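 active = ratio plate-corrected score three or more library SD toward inhibition, starting fluorescence score within five deviations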;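 also: score derived from kinetic fluorescence span divided by baseline fluorescence per well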
CHT allo act = allosteric activators of human choline transporter CHT; Q9GZV3; CHT-expressing cells, membrane potential dye, choline EC20; active compounds read high; LV-AA mutant CHT in HEK293 cells; B-score at 10 µM; 310,000 tested, 0.49% active;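 active = initial fluorescence not abnormally high and integrated response B-score, plate-corrected, over 3 SD above library mean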
R2B FP artifact = FP assay interference, PKA-R2B counter-screen. shares compounds with PKA-R2B act. FP artifact counterscreen, fluorescence polarization. activation, % at 11.4 µM. 270 tested, 6% active. AID 504796; in the data active = activation above about 20%;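 also: Cy5 labelled IP20 peptide probe with compound but no PKA protein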
PKA-R2B act conf = PKA-R2B complex activation, confirmation; shares compounds with PKA-R2B act; fluorescence polarization; activation, % at 11.4 µM; 270 tested, 9% active; in the data active = activation above about 19%
R1A FP artifact = FP assay interference, PKA-R1A counter-screen | shares compounds with PKA-R1A activ | Cy5-IP20 peptide alone, fluorescence polarization artifact counterscreen | activation, % at 11.4 µM | 280 tested, 7% active | AID 504799;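 active = mean activation over triplicate runs exceeds the adjusted cutoff derived for the parent primary screen, cut at about 19% in these data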;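 also: no PKA protein present so any polarization rise reflects compound interference; 0% = tracer peptide mix alone and 100% = mix with added PKA catalytic subunit; higher means stronger polarization artifact and likely false positive in parent screen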
PKA-R1A confirm = confirmation of PKA-R1A complex activators | shares compounds with PKA-R1A activ | Cy5-IP20 fluorescence polarization, PKA-R1A holoenzyme dissociation | activation, % at 11.4 µM | 280 tested, 9% active | AID 504800;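 active = mean activation over replicate wells exceeds the adjusted hit threshold taken from the earlier primary screen, cut at about 20% in these data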;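 also: 0% = holoenzyme mix with DMSO only and 100% = cGMP-activated control wells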
Target sequence (P00514 whole entry, looked up): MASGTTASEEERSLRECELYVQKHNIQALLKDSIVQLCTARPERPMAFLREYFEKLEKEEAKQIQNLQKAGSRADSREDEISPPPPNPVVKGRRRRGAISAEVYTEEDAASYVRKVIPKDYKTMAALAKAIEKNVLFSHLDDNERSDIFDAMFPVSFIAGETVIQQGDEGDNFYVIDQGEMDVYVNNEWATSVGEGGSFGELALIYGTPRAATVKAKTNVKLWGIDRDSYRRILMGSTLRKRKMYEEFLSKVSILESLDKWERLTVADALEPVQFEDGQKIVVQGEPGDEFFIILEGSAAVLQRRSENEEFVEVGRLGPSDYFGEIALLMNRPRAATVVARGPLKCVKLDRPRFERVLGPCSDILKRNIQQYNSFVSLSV
TMEM16A reconf = reconfirmed blocker of mouse TMEM16A calcium-activated chloride channel; shares compounds with TMEM16A inh; HEK293 TMEM16A/YFP-H148Q, iodide quench fluorescence; ionomycin added to raise cell calcium; inhibition, % at 10 µM; 2,300 tested, 39% active; AID 652189;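 active = mean duplicate percent inhibition, scaled so buffer wells are 0 and the reference blocker 100, over three buffer SD above buffer mean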
HEK293 Ca mobil = calcium mobilization counter-screen hit for TMEM16A inhibitor series. shares compounds with TMEM16A inh. TMEM16A/YFP HEK293, Fluo4 calcium mobilization. calcium response (% of ionomycin), % at 10 µM. 2,300 tested, 2% active. AID 652231;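 active = duplicate-averaged calcium signal over 20% of the ionomycin maximum, relative to buffer baseline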;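 also: each well's signal is peak minus trough fluorescence divided by its pre-addition baseline; 0% = buffer wells and 100% = ionomycin wells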
Parental YFP cnt = acts in parental YFP-HEK293 cells lacking TMEM16A, counter-screen. YFP ratio F(max-min)/F0 at 10 µM. 2,300 tested, under 10 active. iodide YFP quench, ionomycin. shares compounds with TMEM16A inh;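 active = yellow fluorescent protein signal ratio exceeding the buffer control mean by over 5 SD of those controls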;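 also: ratio is mean of duplicate wells from kinetic YFP trace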
ClC-1 rat inh = blocks the rat ClC-1 voltage-dependent chloride channel; shares compounds with TMEM16A inh; CHO ClC-1-YFP, iodide influx fluorescence quench; iodide control reads 0, buffer control 100; ratio percent, % at 10 µM; 2,300 tested, under 10 active; AID 652236;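 active = duplicate-mean ratio percent above the mean of iodide-only control wells, which defines zero, plus 5 of their SD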;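 also: higher percent means stronger block of ClC-1 iodide influx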
Starred values were filed as active, the others as inactive; i = inactive; · = not tested or not shown.

SMILES	ANO1 activ	PKA-R1A activ	CHT inh	PKA-R2B act	TMEM16A inh	CHT allo act	R2B FP artifact	PKA-R2B act conf	R1A FP artifact	PKA-R1A confirm	others
COC(=O)Cc1cnc(NC(=O)C2C3CCC(C3)C2C(=O)O)s1 (configuration not stated)	i	4	i	19*	i	i	2	4	·	·
O=C(CCSCCC(=O)NCC1CCCO1)NCC1CCCO1 (configuration not stated)	i	-2	i	20*	i	i	4	0	·	·
Cc1c(Cl)c(C(=O)NC2C3CC4CC(C3)CC2C4)nn1C (configuration not stated)	i	1	i	20*	100*	i	3	1	·	·	TMEM16A reconf=i;HEK293 Ca mobil=i;Parental YFP cnt=-0.96;ClC-1 rat inh=-1
Cc1ccccc1COc1ccc2oc(C)c(C(=O)O)c2c1	i	43*	i	42*	i	i	60*	70*	60*	67*
CCc1cc(Cn2nc(-c3ccccc3C)cc2C(=O)O)on1	i	19*	·	-3	·	·	·	·	0	-2
CCC1=NN2C(=N)/C(=C/c3ccc(OS(=O)(=O)c4ccccc4)cc3)C(=O)N=C2S1	i	22*	i	29*	i	i	23*	23*	23*	28*
O=C(NNC(=S)NCc1ccco1)c1ccc(S(=O)(=O)N2CCOCC2)cc1	i	-4	i	2	i	i	·	·	·	·
Cc1ccc(-c2cc(C(=O)N3CCOCC3)no2)cc1	i	21*	i	5	i	i	·	·	6	5
COc1ccc2oc(C(=O)OCC(=O)Nc3ccc(NC(C)=O)cc3)c(C)c2c1	i	20*	i	25*	i	i	8	13	8	13
CCCCOc1ccc(C(=O)Nc2ccc(OCC(=O)N3CCOCC3)cc2)cc1	i	-6	i	-5	i	i	·	·	·	·
CC(C)Oc1cccc(C(=O)NC(=S)Nc2ccccc2N2CCOCC2)c1	i	19*	i	-3	i	i	·	·	-4	-3
O=c1[nH]cnc2ncc(-c3ccc(O)cc3)nc12	i	-10	i	20*	i	i	7	7	·	·
CCCC1Nc2ccc(C(=O)O)cc2C2C=CCC12 (configuration not stated)	i	23*	i	19*	i	i	21*	20*	21*	24*
Cc1onc(-c2c(Cl)cccc2Cl)c1C(=O)NCc1ccco1	i	0	i	2	i	i	·	·	·	·
COc1ccc(C(=O)C2CCCN(Cc3cccn3-c3ccccn3)C2)c(OC)c1 (configuration not stated)	i	5	i	7	i	i	·	·	·	·
CCC(=O)N(Cc1cc2cc(OC)ccc2[nH]c1=O)c1ccc(C)cc1C	i	-6	i	21*	i	i	-3	-2	·	·
O=C(c1ccco1)N1CCN(C(=O)c2ccc(CS(=O)c3ccc(Cl)cc3)o2)CC1 (configuration not stated)	i	-4	i	19*	i	i	5	-1	·	·
CCSc1nc2sc3c(c2c(=O)n1C1CCCCC1)CCN(C)C3	i	1	·	-7	·	·	·	·	·	·
O=C(CNC(=O)c1cccs1)c1ccc([N+](=O)[O-])cc1	i	6	i	-11	i	i	·	·	·	·
CCc1cc2c(=O)n(CC(=O)NC3CCCCC3)cnc2s1	i	9	i	19*	i	i	-1	1	·	·
N=c1c2c(ncn1Cc1ccco1)Oc1ccc3ccccc3c1C2c1ccccc1 (configuration not stated)	i	-6	i	-12	i	i	·	·	·	·
CN(C)S(=O)(=O)c1ccc(N2CCCC2)c(C(=O)Nc2nc3c(ccc4ccccc43)s2)c1	i	-8	i	4	i	i	·	·	·	·	TMEM16A reconf=i;HEK293 Ca mobil=i;Parental YFP cnt=-1.4;ClC-1 rat inh=-11
Cc1cccc2cc(CN(CCCO)C(=O)Nc3ccccc3Cl)c(=O)[nH]c12	i	-1	i	23*	i	i	-1	3	·	·
CCN(c1ccccc1)S(=O)(=O)c1ccc2c(c1)OCCO2	i	13	·	-13	·	·	·	·	·	·
CCCCCC(=O)N1C[C@H](n2cc(-c3ccc(F)cc3)nn2)[C@@H](O)C[C@@H]1c1ccc(C)cc1	·	5	·	-5	·	·	·	·	·	·
O=S1(=O)CCOC(CO)CN1Cc1ccc(Cl)c(Cl)c1 (configuration not stated)	·	3	·	10	·	·	-3	-1	·	·
O=C(CCC(=O)N1CCCC1)N1CCCC1	i	-4	i	0	i	i	·	·	·	·
CCn1cc([N+](=O)[O-])c(C(=O)Nc2c(C)nn(Cc3cccc(F)c3)c2C)n1	i	19*	i	4	i	i	·	·	6	3
CC1=NN(c2ccccc2)C(=O)/C1=C\C=C1/N(C)c2ccccc2C1(C)C	i	-1	i	-2	i	i	·	·	·	·
